# Source: the supplement of paper PMC6555819
# System: VDR:RXRa (NR concentration 270 nM, RXRa partner concentration 90 nM)
# Experiment: PBM binding z-score (relative to random genomic background probes); higher = stronger binding; sequences stand for … in GC…GCGATTGACAGCGTAGAATGAAGG
# Protocol: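 Protein-binding microarray (Agilent 4x180K custom design, double-stranded 60-nt probes: 5' GC cap, 34-nt variable region, 24-nt constant primer region; full probe sequence given). Purified or IVT nuclear receptor:RXRα heterodimers (3:1 NR:RXRα, mostly 270:90 nM) or homodimers were incubated for 1 h in PBS with 2% milk and no ligand, then detected with Alexa488 antibodies. Fluorescence from o1-orientation probes (~5 replicates averaged) was converted to z-scores against 500 random hg19 background probes. Variable regions are seed direct-repeat (DR0–DR5) sites, all their single-nucleotide variants and half-site ablations.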
row,Sequence,PBM binding z-score
1,TATACAGGGTCAAAGGCTAGAGTACGAATGTCGA,4.8
2,CCGACTGGGCCACGAAAGGTCATTGATTCAGTGA,4.05
3,GCTCCTAGGTCAACTGATGGTCAGCTAAAGCTCG,2.29
4,GCGACTTGGGCATCAGCAGGTTACCATAACTTAA,-0.417
5,CGAACGAGGGCATTAGTTGATAGCAAATGCCGAT,0.658
6,TAGCCTAGGTCATGTGCCAGTATACCACGCGAAC,2.35
7,ATATCTAGGTAACAAGTTCAGTGAAAGAGAGGAC,2.31
8,ATATGTAGGTTATCGGGTCTTTCAGTTTGCGCAT,3.12
9,GGAACGAGGGCATTCGAGTTGATAGCGTGGCGAT,3.59
10,TGTCAAAATTCAAAGGTAACGTAAGTATCCACAC,0.436
11,TCGAGTAGGTTAGTCGGGCCATTCAGCCAACATA,0.761
12,CAGCGTAGGTCAGGGCCAGTATAGGAGGAACGTT,0.388
13,TAGCCTAGGTCATGCAGGCCAGTATAGTGTCGGC,3.25
14,AGTATGAGGTTACCAAAGATCAGGGAAACGCTTG,1.41
15,GTACCACGGTGAATAGGTCGTTGATGAGTAGGCG,-0.0883
16,CCGACTGAGGCAAAGGTTACCATACTCAGTACGA,1.07
17,TCTATTAGTTGAAGGTCAACCGACGAGTCCGTTT,3.85
18,GCATATAGGTAATACAAGGTGAAGGTCCGATTGT,0.155
19,TTACCAAGGTGAAGGTCGGTGATCCCTCTGTAGA,0.428
20,CGAACAAGGGCATGAGTTGATAGCAAATGCCGAT,0.706

row,Sequence,PBM binding z-score
1,CCAGACAGGTGAGAAGGTAACTGAGCCTCGATTA,-0.0476
2,AGACTGAGGTTAAGATCAGGGAAACAGAATACAT,0.967
3,AGAATGAGGTTACCAAACATCAGGGAAACGCTTG,1.04
4,ATATGTAGCTTATCGGGTCATTCAGTTTGCGCAT,4.71
5,TCTTGTAGATCAACAGGAGGTAAAGAAAGATCGA,0.194
6,CCTTACGGGTCACGAGGTTATGGCACGACGAGCG,4.99
7,AGAATGAGGTGATTAAGATCAGGGAATTGCGGTC,0.0675
8,CCGACTGGGGCATAAGGTTCCCATAAGCCAGCCC,-0.0761
9,AGAACGAGGGCAATGAGTTGATGGCACGGGTGGC,4.7
10,ACTCGTAGGACAAAGGTCAGAGCTACGCCAGTGA,2.89
11,CCTAGTTGGTCCGGAGGTCACACACCGGATATGA,3.77
12,ATTCCAAGGTGATCGTGAGGTCGTTGATACTAAC,3.31
13,GCTCGGATGACAAGGTCAGAGCTTTGTCCGTAGA,0.722
14,GCTTACGGGTCAGAGGTTATAGCATGAATAGAAT,3.48
15,CCTAGTTGGTCAGGAGGTCACACATCGGATATGA,3.76
16,TAGCCTAGGTCATCCGGGCCAGTATAGTGTCGGC,3.81
17,GCATATAGGTAATACAAGGTGAAAGTTCGATTGT,1.17
18,AGAACGATGGCACGCTGAGTTGATAGCAGAGTAG,-0.574
19,AATACAGGGTCATCGTAGACCAGAGTACGCACAG,5.04
20,CCGAGTGGGTTATGGGGCATTCAGGCAACGGTGA,-0.199
